Laboratory results reported in the supplement of paper PMC7669877.
± gives the uncertainty stated by the source.

Each molecule was assayed on Candidatus Liberibacter solanacearum in potato hairy roots (assay: relative CLso titer (% of untreated control); higher = less inhibition of bacterial titer). Conditions: 10 µM; 72 h.
Protocol: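 Primary screen of ~220 Spectrum collection (MicroSource) compounds at 10 µM (0.1% DMSO) on Candidatus Liberibacter solanacearum-infected potato hairy roots in multi-well plates (Gamborg B-5 medium, vacuum infiltrated, 21 °C, dark, 72 h). CLso titer was measured by qPCR of 16S rDNA normalised to potato RPL2 (2^-ddCq), pairwise-standardised against untreated controls, averaged over two biological replicates and expressed as % of untreated.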

SMILES | relative CLso titer [%]
O=C(O)CCCO | 127 ± 31
[O-][n+]1ccccc1[S-].[O-][n+]1ccccc1[S-].[Zn+2] | 64.7 ± 4.9
Cc1cc(O)ccc1Cl | 45.9 ± 1.8
O=c1[nH]c2ccccc2n1CCCN1CCC(n2c(=O)[nH]c3cc(Cl)ccc32)CC1 | 126 ± 28
Cc1cccc(C)c1NC1=NCCCS1 | 91.4 ± 17
C[C@]12CC[C@H]3[C@@H](CCC4=CC(=O)CC[C@@]43C)[C@@H]1CC[C@@H]2O | 119 ± 11
CNC(C)[C@H](O)c1ccccc1 (stereo not given in full) | 160 ± 24
C[N+]12CCC(CC1)C(OC(=O)C(O)(c1ccccc1)c1ccccc1)C2 (stereo not given) | 57.1 ± 5
O=C1CCO1 | 103 ± 58
COc1cc2c(c(OC)c1OC)-c1ccc(OC)c(=O)cc1[C@@H](NC(C)=O)CC2 | 47.6 ± 2.7
C[C@@H]1C[C@@H]([C@H](O)CC2CC(=O)NC(=O)C2)C(=O)[C@@H](C)C1 | 214 ± 43
COc1ccc2c(c1)[C@]13CCCC[C@@H]1[C@H](C2)N(C)CC3 | 539 ± 330
c1ccc2c(c1)sc1ccccc12 | 193 ± 4.5
Cc1ccc(O)cc1.Cc1cccc(O)c1.Cc1ccccc1O | 70.4 ± 30
C[C@@H]1O[C@@H](O[C@H]2C[C@@H](O)[C@]3(CO)[C@H]4[C@H](O)C[C@]5(C)[C@@H](C6=CC(=O)OC6)CC[C@]5(O)[C@@H]4CC[C@]3(O)C2)[C@H](O)[C@H](O)[C@H]1O | 85.6 ± 47
O=c1[nH]c2ccccc2n1C1CCN(CCCC(c2ccc(F)cc2)c2ccc(F)cc2)CC1 | 135 ± 2
CO[C@]12C[C@@H](COC(=O)c3cncc(Br)c3)CN(C)[C@@H]1Cc1cn(C)c3cccc2c13 | 135 ± 20
NC(=O)CN1CCCC1=O | 123 ± 35
CC[C@H]1CN2CCc3cc(OC)c(OC)cc3[C@@H]2C[C@@H]1C[C@H]1NCCc2cc(OC)c(OC)cc21 | 117 ± 28
CC(=O)O[C@H]1C[C@H](O[C@H]2[C@@H](O)C[C@H](O[C@H]3[C@@H](O)C[C@H](O[C@H]4CC[C@@]5(C)[C@H](CC[C@@H]6[C@@H]5C[C@@H](O)[C@]5(C)[C@@H](C7=CC(=O)OC7)CC[C@]65O)C4)O[C@@H]3C)O[C@@H]2C)O[C@H](C)[C@H]1O[C@@H]1O[C@H](CO)[C@@H](O)[C@H](O)[C@H]1O | 118 ± 37
O=C(O)CCCc1ccc(N(CCCl)CCCl)cc1 | 111 ± 11
N.N.[Cl][Pt][Cl] | 76.7 ± 6.9
O=P1(N(CCCl)CCCl)NCCCO1 (stereo not given) | 39.8 ± 6.9
CC(C)C[C@H]1C(=O)N2CCC[C@H]2[C@]2(O)O[C@](NC(=O)[C@@H]3C=C4c5cccc6[nH]c(Br)c(c56)C[C@H]4N(C)C3)(C(C)C)C(=O)N12 | 76.9 ± 25
CN1C[C@H](C(=O)N[C@]2(C)O[C@@]3(O)[C@@H]4CCCN4C(=O)[C@H](Cc4ccccc4)N3C2=O)C[C@@H]2c3cccc4[nH]cc(c34)C[C@H]21 | 107 ± 46
Fc1ccc(Oc2ccnc3cc(Cl)cc(Cl)c23)cc1 | 85.4 ± 20
CCC(=O)O[C@H]1CC[C@H]2[C@@H]3CCC4=CC(=O)CC[C@]4(C)[C@H]3CC[C@]12C | 83.1 ± 2.9
CCCCCCCCCCCCCCCC[n+]1ccccc1 | 136 ± 72
CCCC(C)(COC(N)=O)COC(=O)NC(C)C (stereo not given) | 92.4 ± 17
CN[C@@H](C)[C@@H](O)c1ccccc1 | 98.4 ± 3.8
